Laboratory results: article PMC5913336, “True equilibrium measurement of transcription factor-DNA binding affinities using automated polarization microscopy”

Target: Ttk-PF (Drosophila melanogaster, UniProt P17789 499-564)
Experiment: FP; 33 mM phosphate pH 7.0, 90 mM NaCl, 0.01% Tween 20, 0.1 mM DTT, 0.5% agarose; room temperature
Details: dsDNA, one strand shown

Sequence	binding signal	Kd
TCGCCTGGATAAC	> 208 Kd / Kd of best base at the position	–
TCGCCAGGATACC	3.82 Kd / Kd of best base at the position	–
TCGCCAGGATAAG	1.76 Kd / Kd of best base at the position	–
TCGCCAGGATAAC	–	~48 nM
TCGCTAGGATAAC	> 208 Kd / Kd of best base at the position	–
TCGCCAGGATATC	1.65 Kd / Kd of best base at the position	–
TCACCAGGATAAC	5.13 Kd / Kd of best base at the position	–
CCGCCAGGATAAC	3.01 Kd / Kd of best base at the position	–
TCGACAGGATAAC	26.7 Kd / Kd of best base at the position	–
TCGCCATGATAAC	> 208 Kd / Kd of best base at the position	–
TCGCCAGGATAAA	1.28 Kd / Kd of best base at the position	–
TCGCCAGGAAAAC	13.5 Kd / Kd of best base at the position	–
TCGCCAGGATAGC	1 Kd / Kd of best base at the position	–
TCGCCAGTATAAC	> 208 Kd / Kd of best base at the position	–
TCGCGAGGATAAC	67.2 Kd / Kd of best base at the position	–
TGGCCAGGATAAC	2.43 Kd / Kd of best base at the position	–
TCGGCAGGATAAC	1.42 Kd / Kd of best base at the position	–
TCGCCAGGATGAC	3.28 Kd / Kd of best base at the position	–
TCGTCAGGATAAC	> 208 Kd / Kd of best base at the position	–
TCGCCCGGATAAC	> 208 Kd / Kd of best base at the position	–

Sequence	binding signal	Kd
TCGCAAGGATAAC	> 208 Kd / Kd of best base at the position	–
TCGCCAGGACAAC	12.9 Kd / Kd of best base at the position	–
TCGCCAGGCTAAC	5.16 Kd / Kd of best base at the position	–
TCGCCAGGATTAC	1.69 Kd / Kd of best base at the position	–
TCTCCAGGATAAC	3.54 Kd / Kd of best base at the position	–
TCGCCACGATAAC	> 208 Kd / Kd of best base at the position	–
TTGCCAGGATAAC	1.71 Kd / Kd of best base at the position	–
TCGCCAGCATAAC	5.81 Kd / Kd of best base at the position	–
TCGCCAGGATCAC	7.79 Kd / Kd of best base at the position	–
GCGCCAGGATAAC	2.76 Kd / Kd of best base at the position	–
TCCCCAGGATAAC	2.9 Kd / Kd of best base at the position	–
TCGCCAGAATAAC	> 208 Kd / Kd of best base at the position	–
TCGCCAGGGTAAC	8.56 Kd / Kd of best base at the position	–
TCGCCGGGATAAC	> 208 Kd / Kd of best base at the position	–
TCGCCAGGTTAAC	12.8 Kd / Kd of best base at the position	–
ACGCCAGGATAAC	2.88 Kd / Kd of best base at the position	–
TCGCCAGGATAAT	1.84 Kd / Kd of best base at the position	–
TCGCCAAGATAAC	124 Kd / Kd of best base at the position	–
TCGCCAGGAGAAC	8.25 Kd / Kd of best base at the position	–
